Laboratory results published in PubChem BioAssay AID1159580 (chemical genetic matrix, 2015).
“And” between values parts separate entries of the source, which are not always exact repeats. Identical values can stand only once. Among all 5,500 compounds or so, about 2,000 (36%) were called active. Not shown: some 18% with an inconclusive outcome. No stated cut-off is given here; in the data, active means normalized growth mostly below about 0.91 (no sharp cut-off); inconclusive means no clear call, values can overlap the other calls; inactive means mostly above about 0.92. This is one part of the list.

Test: chemical genetic growth profiling, strain panel (AID 1159580);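 further: tested at 20 µM; growth read once vehicle control cultures reached saturation at 30 °C; 1 = growth at the plate median or of vehicle wells; lower values mean less growth of the strain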
Details: S. cerevisiae deletion strains, growth OD

Measured: normalized growth

O=C1c2ccccc2C(=O)C1c1ccccc1
inactive: locus YAL013W, strain DEP1, hits give low values 0.975 | locus YAL021C, strain ccr4, hits give low values 1.01 | locus YAL026C, strain drs2, hits give low values 1 | locus YAL030W, strain snc1, hits give low values 1 | locus YBL061C, strain skt5, hits give low values 0.998 | locus YBR009C, strain hhf1, hits give low values 1.01 | locus YBR021W, strain FUR4, hits give low values 1 | locus YBR023C, strain chs3, hits give low values 1 | locus YBR171W, strain sec66, hits give low values 0.957 | locus YBR229C, strain ROT2, hits give low values 1 and 0.94 | locus YBR231C, strain swc5, hits give low values 1.01 | locus YBR279W, strain paf1, hits give low values 0.993 | locus YCL011C, strain gbp2, hits give low values 1 | locus YCL016C, strain dcc1, hits give low values 1.01 | locus YCL029C, strain bik1, hits give low values 1.01 | locus YCL061C, strain MRC1, hits give low values 1 and 0.995 | locus YCL069W, strain vba3, hits give low values 0.995 | locus YCR088W, strain abp1, hits give low values 0.988 | locus YDL005C, strain med2, hits give low values 1 | locus YDL035C, strain GPR1, hits give low values 1.01 | locus YDL040C, strain nat1, hits give low values 1 | locus YDL074C, strain BRE1, hits give low values 1 | locus YDL101C, strain DUN1, hits give low values 1.01 and 0.909 | locus YDL134C, strain PPH21, hits give low values 1.01 | locus YDL185W, strain tfp1, hits give low values 0.991 | locus YDL192W, strain arf1, hits give low values 1.01 | locus YDR001C, strain nth1, hits give low values 0.981 | locus YDR069C, strain doa4, hits give low values 0.996 | locus YDR101C, strain arx1, hits give low values 1 | locus YDR137W, strain rgp1, hits give low values 0.995 | locus YDR150W, strain NUM1, hits give low values 0.998 and 1.01 | locus YDR159W, strain sac3, hits give low values 1.01 | locus YDR162C, strain NBP2, hits give low values 0.995 | locus YDR195W, strain ref2 0.997 | locus YDR297W, strain sur2, hits give low values 0.993 | locus YDR318W, strain mcm21, hits give low values 1.01 | locus YDR334W, strain swr1, hits give low values 0.996 | locus YDR335W, strain msn5, hits give low values 0.995 | locus YDR388W, hits give low values 1.02 | locus YDR392W, strain spt3, hits give low values 0.918 | locus YDR502C, strain sam2, hits give low values 1 | locus YEL003W, strain gim4, hits give low values 0.991 | locus YEL037C, strain rad23, hits give low values 0.992 | locus YEL061C, strain CIN8 (second series), hits give low values 0.986 | locus YEL061C, strain CIN8, hits give low values 0.998 and 0.977 | locus YER015W, strain faa2, hits give low values 1.01 | locus YER016W, strain bim1, hits give low values 1 | locus YER110C, hits give low values 1.01 | locus YER111C, strain swi4, hits give low values 0.999 | locus YER155C, strain BEM2 (second series), hits give low values 1 | locus YER155C, strain BEM2, hits give low values 0.989 | locus YER167W, strain BCK2, hits give low values 0.997 | locus YFR010W, strain ubp6, hits give low values 1 | locus YGL078C, strain dbp3, hits give low values 0.99 | locus YGL086W, strain mad1, hits give low values 0.997 | locus YGL167C, strain pmr1, hits give low values 1 | locus YGL173C, strain kem1, hits give low values 1.02 | locus YGL227W, strain vid30, hits give low values 0.978 | locus YGL240W, strain doc1, hits give low values 1.01 | locus YGL248W, strain PDE1, hits give low values 1 | locus YGL253W, strain hxk2, hits give low values 0.998 | locus YGR078C, strain PAC10, hits give low values 0.942 | locus YGR135W, strain pre9, hits give low values 1.01 | locus YGR229C, strain SMI1, hits give low values 1.01 and 1.05 | locus YGR252W, strain gcn5, hits give low values 0.998 | locus YHR013C, strain ard1, hits give low values 0.974 | locus YHR027C, strain rpn1, hits give low values 0.997 | locus YHR030C, strain SLT2, hits give low values 1 and 0.957 and 0.982 | locus YHR079C, strain IRE1 (second series), hits give low values 1.01 | locus YHR079C, strain IRE1, hits give low values 0.95 | locus YHR087W, strain rtc3, hits give low values 0.923 | locus YHR094C, strain hxt1, hits give low values 1.01 | locus YHR129C, strain ARP1, hits give low values 0.992 | locus YHR142W, strain chs7, hits give low values 1 | locus YHR200W, strain rpn10, hits give low values 1.01 | locus YIL066C, strain RNR3, hits give low values 1.01 | locus YIL073C, strain SPO22, hits give low values 1.03 | locus YIL125W, strain kgd1, hits give low values 0.989 | locus YIR030C, strain dcg1, hits give low values 1 | locus YJL092W, strain hpr5, hits give low values 0.983 | locus YJL095W, strain BCK1 (second series), hits give low values 1 | locus YJL095W, strain BCK1, hits give low values 0.984 and 0.97 | locus YJL115W, strain asf1, hits give low values 0.99 | locus YJL129C, strain trk1, hits give low values 0.978 | locus YJL134W, strain LCB3, hits give low values 0.993 | locus YJL154C, strain vps35, hits give low values 0.991 | locus YJL164C, strain tpk1, hits give low values 1 | locus YJL166W, strain qcr8, hits give low values 1.01 | locus YJL168C, strain set2, hits give low values 1.01 | locus YJL187C, strain SWE1 (second series), hits give low values 1 | locus YJL187C, strain SWE1, hits give low values 1 | locus YJR043C, strain POL32, hits give low values 1.01 and 0.982 | locus YJR066W, strain TOR1, hits give low values 0.92 | locus YJR075W, strain HOC1, hits give low values 1.01 and 0.971 | locus YKL009W, strain mrt4, hits give low values 0.974 | locus YKL068W, hits give low values 0.989
